{"source": "ChEMBL document CHEMBL3988442", "about": "“University of Dundee, Small-Polar-MMV Screening Library” (2021)", "note": "Screen size: about 48,000 compounds; about 13,000 (27%) showed an effect of 50% or more. The list shows a part of the results.", "data": [{"system": "Wolbachia pipientis", "assay": "Anti-Wolbachia Cell-Based Screen", "type": "functional", "parameters": "scale not given: in the data most compounds retested in dose-response had high values", "details": "5 µM", "units": {"Percent Effect": "%"}, "values": [{"smiles": "COc1ccccc1S(=O)(=O)Nc1ccc2c(C(=O)O)c[nH]c2c1", "Percent Effect": -5.607}, {"smiles": "O=C(C1CCC1)N1C[C@@H]2CN(Cc3ccncc3)C(=O)[C@@H]2C1.O=C(O)C(F)(F)F", "Percent Effect": 108.5}, {"smiles": "CCCc1nc(NCCCO)c2c(n1)c(C)nn2CC", "Percent Effect": 2.078}, {"smiles": "Cc1nn(C)c(N2CCOCC2)c1CNCC1CCS(=O)(=O)C1", "note": "(configuration not stated)", "Percent Effect": -15.3}, {"smiles": "CN1CCOC2(CCCN(C(=O)C3CCCCC3)C2)C1.O=C(O)C(F)(F)F", "note": "(configuration not stated)", "Percent Effect": -15.05}, {"smiles": "Cc1cnn(CC2CCCN2C(=O)CCc2ccncc2)c1", "note": "(configuration not stated)", "Percent Effect": 138.1}, {"smiles": "CC(C)CC(NCc1ccsc1)c1ccccn1", "note": "(configuration not stated)", "Percent Effect": 110.4}, {"smiles": "CCCOc1cc(C)ccc1NC(=O)NCCC(=O)N(C)C", "Percent Effect": -7.738}, {"smiles": "COc1ncccc1NC(=O)c1[nH]nc(C(C)C)c1Br", "Percent Effect": 15.14}, {"smiles": "Cc1cccc(C)c1OC1CN(Cc2cnc(N3CCOCC3)nc2)C1", "Percent Effect": -7.257}, {"smiles": "CCN1CCN(C2CCN(C(C(N)=O)c3ccccc3)CC2)C1=O", "note": "(configuration not stated)", "Percent Effect": -3.87}, {"smiles": "CS(=O)(=O)NCC(=O)N[C@H]1CN(CC2CC2)C[C@@H]1c1ccccc1", "Percent Effect": 5.176}, {"smiles": "Cc1ccc(C)c(OC2CCN(C(=O)c3ccc(O)nc3)CC2)c1", "Percent Effect": -12.69}, {"smiles": "CNC(=O)CCc1cc(C2CCCCN2C)nc(C)n1", "note": "(configuration not stated)", "Percent Effect": 129.2}, {"smiles": "CC(C)(NC(=O)Cc1ccccc1F)C(=O)O", "Percent Effect": 90.43}, {"smiles": "Cc1noc(C)c1CCC(=O)N[C@@H]1CCC[C@@H](Oc2cccnc2)[C@@H]1O", "Percent Effect": 114.3}, {"smiles": "OC(COCc1ccc(Cl)cc1)CN1CCC(c2ccn[nH]2)CC1", "note": "(configuration not stated)", "Percent Effect": -1.567}, {"smiles": "O=S(=O)(C1CC1)N1CCc2ncc(Cn3cncn3)n2CC1", "Percent Effect": -7.39}, {"smiles": "Cn1cccc1C(=O)NCc1cnc2n1CCN(C(=O)c1ccoc1)C2", "Percent Effect": -3.453}, {"smiles": "COc1ccccc1N1CCN(C(=O)CCn2ccc(C)n2)CC1", "Percent Effect": 112.7}, {"smiles": "COc1ccccc1N(C)Cc1nc2c(cnn2C)c(=O)[nH]1", "Percent Effect": -7.278}, {"smiles": "CC(=O)N1CCN(C(=O)Cc2cnc(-c3c(Cl)cccc3Cl)s2)CC1", "Percent Effect": 110.1}, {"smiles": "N#Cc1ccccc1OCCN1CCCC(c2noc(C3CC3)n2)C1", "note": "(configuration not stated)", "Percent Effect": 29.76}, {"smiles": "CC(C)CN(Cc1ccsc1)C(=O)CCCn1cncn1", "Percent Effect": 5.825}, {"smiles": "O=C(NC1CC1)C1CCCN1c1ncnc2ccsc12", "note": "(configuration not stated)", "Percent Effect": -11.59}, {"smiles": "Cc1cn2c(n1)CCC(NC(=O)c1nc(C)ncc1Cl)C2", "note": "(configuration not stated)", "Percent Effect": -6.875}, {"smiles": "CS(=O)(=O)N1CCC(n2nnn(-c3ccccc3)c2=O)CC1", "Percent Effect": 113.8}, {"smiles": "CCNC(=O)[C@@H]1C[C@@H](n2cc(CC3CCCCC3)nn2)CN1", "Percent Effect": 1.299}, {"smiles": "CC(C)Cc1noc(CN2CCOCC2)n1", "Percent Effect": -2.166}, {"smiles": "CC(C)Nc1ncnc2c1CCN(C(=O)NCc1cccnc1)CC2.O=C(O)C(F)(F)F", "Percent Effect": -1.871}, {"smiles": "Cn1ncc2c1CN(C(=O)Cc1ccccn1)CC2COCC1CC1.O=C(O)C(F)(F)F.O=C(O)C(F)(F)F", "note": "(configuration not stated)", "Percent Effect": -6.419}, {"smiles": "O=C(O)C(c1cccc2c1OCC2)N1CCC(N2CCCC2)CC1", "note": "(configuration not stated)", "Percent Effect": -6.638}, {"smiles": "COCCN(CCOC)C(=O)c1cccc(Cn2nc(C)cc2C)c1", "Percent Effect": -2.572}, {"smiles": "Cc1nc(CSCCC(=O)NCCNC(=O)OC(C)(C)C)cs1", "Percent Effect": -7.243}, {"smiles": "CN(C)C(=O)CCCNC(=O)C(c1cccc(F)c1)N(C)C", "note": "(configuration not stated)", "Percent Effect": -9.864}, {"smiles": "CCOC1COC2(CCN(c3cccc(C)n3)CC2)C1.O=C(O)C(F)(F)F", "note": "(configuration not stated)", "Percent Effect": 89.3}, {"smiles": "O=C(Cn1cccn1)NCC1(c2ccccc2)CC1", "Percent Effect": 8.498}, {"smiles": "CCOc1cc(CNc2nnn(C)n2)ccc1OCc1ccc(Cl)cc1", "Percent Effect": 121.9}, {"smiles": "Cc1ccc(OCC(=O)NS(=O)(=O)c2cccnc2)cc1C", "Percent Effect": -7.985}, {"smiles": "Cn1ccnc1CN1C[C@@H](CN2CCCCCC2)[C@@H](CO)C1", "Percent Effect": -5.321}, {"smiles": "Cl.Cl.O[C@@H]1C[C@@](CNCc2cccc(Cl)c2)(COc2cccnc2)C[C@@H]1O", "Percent Effect": -8.733}, {"smiles": "O[C@@H]1C[C@@H](c2nc(Cc3ccccc3)no2)N(Cc2ccc(F)cc2)C1", "Percent Effect": 5.892}, {"smiles": "COCCN1CCC2(CC1)CN(C(C)=O)c1ccc(C)cc12.O=C(O)C(F)(F)F", "Percent Effect": 24.24}, {"smiles": "Cc1nc(CN(C)Cc2cnc(N3CCOCC3)s2)no1", "Percent Effect": 89.45}, {"smiles": "O=C(CNC(=O)C1CCCC1)NCc1cnn(-c2ccc(F)cc2F)c1", "Percent Effect": -3.155}, {"smiles": "CS(=O)(=O)c1cccc(C(=O)NCC2(c3ccccc3)CC2)c1", "Percent Effect": -5.384}, {"smiles": "O=C1C(N2CCOCC2)CCCN1Cc1cccc(C(F)(F)F)c1", "note": "(configuration not stated)", "Percent Effect": 85.07}, {"smiles": "C[C@]1(O)CCN(Cc2cncs2)C[C@@H]1Oc1cccc(F)c1", "Percent Effect": 4.149}, {"smiles": "Cc1cccc(CN2C[C@@H](CN3CCCN(C)CC3)[C@@H](CO)C2)n1", "Percent Effect": 16.72}, {"smiles": "CN1CC2(CCN(CCCOCc3ccccc3)CC2)OC1=O", "Percent Effect": 106.4}, {"smiles": "CN(Cc1nnc2ccccn12)C(=O)CCNC(=O)C(C)(C)C", "Percent Effect": 7.202}, {"smiles": "CC(C)c1cc(NCC2(N3CCOCC3)CCCCC2)ncn1", "Percent Effect": -13.37}, {"smiles": "CCc1nnc(CNC2CCN(c3ncnc4c(C)csc34)CC2)s1", "Percent Effect": 6.605}, {"smiles": "Cc1cc(N2CCC(NC(=O)CCc3cnn(C)c3)CC2)nc(C)n1", "Percent Effect": -6.539}, {"smiles": "Cn1cccc1C(=O)N1CCC(c2nnc(Cn3ccnc3)n2C)CC1", "Percent Effect": 89.43}, {"smiles": "Cc1ccc(CN(C)C(=O)CN2CCCCC2Cn2cncn2)o1", "note": "(configuration not stated)", "Percent Effect": -8.08}, {"smiles": "CN(Cc1ccc(O)cc1)C(=O)NCc1nnc2n1CCCCC2", "Percent Effect": 89.08}, {"smiles": "Cc1cccc(N2CCN(CC(=O)N3CCCC(N(C)C)CC3)CC2)c1", "note": "(configuration not stated)", "Percent Effect": -50.72}, {"smiles": "N#Cc1ccc(OC2CCN(C(=O)Cc3cccs3)CC2)nc1", "Percent Effect": 12.26}, {"smiles": "c1cnc(NCc2noc3c2CN(C2CCOCC2)CC3)nc1", "Percent Effect": -17.2}, {"smiles": "CCn1ncc2c1CCCC2NCc1cccc2c1OCCO2", "note": "(configuration not stated)", "Percent Effect": 5.32}, {"smiles": "CN(C)CCNC(=O)c1nc2c(o1)CN(C(=O)c1cccnc1)C2.O=C(O)C(F)(F)F.O=C(O)C(F)(F)F", "Percent Effect": -13.48}, {"smiles": "O=C(c1ccc(C2CCCO2)s1)N1CCS(=O)(=O)CC1", "note": "(configuration not stated)", "Percent Effect": -17.24}, {"smiles": "COC[C@@]12CC[C@@H](N3CCOCC3)C[C@H]1CCN(c1ncccn1)C2", "Percent Effect": -5.007}, {"smiles": "CCOC(=O)[C@@H]1CN2CCNC[C@@H]2[C@H]1c1ccccc1", "Percent Effect": 110.8}, {"smiles": "CC(C)c1nccn1-c1cccc(C2CCCN(C3CCCC3)C2)n1", "note": "(configuration not stated)", "Percent Effect": 0.08562}, {"smiles": "Cc1nc(CN2CCC3(CCN(Cc4cnn(C)c4)CC3)C2=O)cs1.O=C(O)C(F)(F)F.O=C(O)C(F)(F)F", "Percent Effect": 102.9}, {"smiles": "CCC(CC)CN(C)Cc1nc(-c2ccccc2NS(C)(=O)=O)oc1C", "Percent Effect": -3.021}, {"smiles": "Cc1cc(CN2CC[C@H]3[C@H]2CCN3S(C)(=O)=O)oc1C.O=C(O)C(F)(F)F", "Percent Effect": -17.79}, {"smiles": "CNC(=O)CC1CCN(C(=O)Nc2ccc(-c3cc[nH]n3)cc2)CC1", "Percent Effect": 6.092}, {"smiles": "COc1ccc(NC(=O)CCc2c(C)nc3cc(O)nn3c2C)cn1", "Percent Effect": 3.127}, {"smiles": "Cc1ccc(CNC(=O)c2ccc(S(=O)(=O)N3C[C@@H]4C[C@H]3CN4)cc2)o1", "Percent Effect": 13.35}, {"smiles": "Cn1cc(CN2CCCC3(CCCN3S(C)(=O)=O)C2)cn1.O=C(O)C(F)(F)F", "note": "(configuration not stated)", "Percent Effect": 1.436}, {"smiles": "c1ccc(-c2nnn3c2COC(CNCC2CC2)C3)cc1", "note": "(configuration not stated)", "Percent Effect": -10.69}, {"smiles": "Cc1oc(CN(C)C(=O)c2ccc(Br)cc2)cc1C(=O)O", "Percent Effect": 5.692}, {"smiles": "O=C(c1cccc(CNS(=O)(=O)c2ccc(F)cc2)c1)N1CCCC1", "Percent Effect": 130.7}, {"smiles": "CCc1cc(N2CCC(NCc3ccc(C)o3)CC2)ncn1", "Percent Effect": 91.75}, {"smiles": "CCN1C[C@H]2CCN(C(=O)c3cc[nH]n3)CC[C@H]2S1(=O)=O", "Percent Effect": 7.026}, {"smiles": "CC(=O)N1Cc2ccccc2CC2(CCCCN2C)C1", "note": "(configuration not stated)", "Percent Effect": 130.2}, {"smiles": "CSc1ncc(CNC(C)c2cnn(-c3ccccc3)c2C)cn1", "note": "(configuration not stated)", "Percent Effect": 31.2}, {"smiles": "CS(=O)(=O)N[C@@H]1CN(Cc2ccc3ncccc3c2)C[C@H]1O", "Percent Effect": 100.1}, {"smiles": "O=C(NCCCN1CCCC1=O)Nc1ccc(Br)cc1Cl", "Percent Effect": 29.75}, {"smiles": "Cc1ccc(C(=O)NC(CN2CCCC2)c2ccccc2)c(=O)[nH]1", "note": "(configuration not stated)", "Percent Effect": -7.426}, {"smiles": "CCN1CCN(C(=O)c2ccn(C)c(=O)c2)CC1", "Percent Effect": 15.1}, {"smiles": "CCc1ccc(O)c(C(=O)N2CCN(CC(=O)N(CC)CC)CC2)c1", "Percent Effect": 11.73}, {"smiles": "Cc1ccc(CNC(=O)Nc2nncs2)n1C", "Percent Effect": -4.226}, {"smiles": "COc1ccc(C)cc1-c1csc(Cn2ccc(=O)[nH]c2=O)n1", "Percent Effect": -13.88}, {"smiles": "NC(=O)c1ccc(N2CCCCC2)c(NC(=O)c2ccc(Br)cc2)c1", "Percent Effect": 7.886}, {"smiles": "Cc1cc(C)c(C(=O)N2CCOCC2c2c(C)nn(C)c2C)o1", "note": "(configuration not stated)", "Percent Effect": 101}, {"smiles": "CCCNC(=O)[C@@H]1CCCN1[C@@H](C(=O)NC)C1CC1.Cl", "Percent Effect": -3.59}, {"smiles": "CCN(CC)c1ncnc2c1CCN(c1ccc(C)nn1)CC2", "Percent Effect": 109.1}, {"smiles": "CCS(=O)(=O)N1CCc2c(cccc2NCc2ncc[nH]2)C1", "Percent Effect": -10.34}, {"smiles": "Cc1ccc(NC(=O)Cn2cc(I)cn2)cc1", "Percent Effect": 92.57}, {"smiles": "Cc1cc(N)nc(SC2CCCN(Cc3ccccc3)C2=O)n1", "note": "(configuration not stated)", "Percent Effect": -26.38}, {"smiles": "Cc1cc2ccccc2n1CCC(=O)N1CCCCC1CCO", "note": "(configuration not stated)", "Percent Effect": -1.29}, {"smiles": "CCCN(Cc1nccn1C)C(=O)c1cc(C(C)C)on1", "Percent Effect": -14.15}, {"smiles": "CCC(CC)N(Cc1ccc2c(c1)OCO2)C(=O)c1ccc(=O)n(C)c1", "Percent Effect": -1.967}, {"smiles": "CC(C1CCN(Cc2ccc(N(C)C)nc2)CC1)N1CCOCC1", "note": "(configuration not stated)", "Percent Effect": 11.4}, {"smiles": "CCn1nc(C)c(CCN2CC3(CCOC3)CCC2=O)c1C", "note": "(configuration not stated)", "Percent Effect": -24.96}, {"smiles": "O=C(CCNC(=O)NC1CCN(C2CC2)CC1)NCc1ccccc1", "Percent Effect": -15.75}, {"smiles": "CN(Cc1ncc(-c2ccccc2)o1)C1CCCN(c2cccnn2)C1", "note": "(configuration not stated)", "Percent Effect": 2.582}, {"smiles": "COCCN1C(=O)[C@]2(CC[C@@H]3CN(Cc4ccccc4F)C[C@@H]32)N=C1C.O=C(O)C(F)(F)F", "Percent Effect": 90.53}]}]}
